The source made the active and inactive calls. Rule as the data show it, unless noted: active = inhibition above about 42%; inactive = the rest.
Legend:
[1] = target: Nuclear receptor coactivator 3 (Homo sapiens) (UniProt Q9Y6Q9); experiment: SRC3 coactivator transcriptional activity inhibitors, confirmation, cell-based, luminescence, quadruplicate (AID 588792;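 active = mean inhibition over 43.08%, the solvent-only control mean plus 3 SD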;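 also: 0% = DMSO treated cells and 100% = gossypol at 36 µM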); details: HEK293 GAL4-SRC3 luciferase reporter, at 3.6 µM, hits give high values
[2] = test system: transactivating tegument protein VP16 (Human herpesvirus 1), Gal4-VP16 luciferase reporter; experiment: VP16 transactivation inhibitors, counter-screen for SRC3 inhibitor project, cell-based, luminescence, high throughput (AID 588794; in the data active = inhibition above about 30%); details: mammalian cells, VP16-driven luciferase reporter luminescence; at 3.6 µM; hits give high values
[3] = target: Nuclear receptor coactivator 1 (Homo sapiens) (UniProt Q15788); experiment: SRC1 coactivator transcriptional activity inhibitors, confirmation, cell-based, luminescence, quadruplicate (AID 588820;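 active = mean inhibition above 46.68%, the untreated control wells mean plus 3 SD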;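 also: 0% = DMSO wells and 100% = gossypol 36 µM treated wells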); details: HEK293 GAL4-SRC1 luciferase reporter, at 3.6 µM, hits give high values
[4] = VP16 transactivation inhibitors, counter-screen for SRC1 inhibitor project, cell-based, luminescence, high throughput (AID 588824; in the data active = inhibition above about 25%); details: cell-based VP16 transactivation luciferase luminescence; at 3.6 µM; hits give high values
[5] = StAR promoter reporter inhibitors, counter-screen for LRH-1 inverse agonist project, cell-based, luminescence, high throughput (AID 651611; in the data active = inhibition above about 28%); details: StAR promoter luciferase reporter counterscreen, at 3.6 µM, hits give high values
[6] = target: Nuclear receptor subfamily 5 group A member 2 (Homo sapiens) (UniProt O00482); experiment: LRH-1 (NR5A2) inverse agonists, retest, confirmation, cell-based, luminescence (AID 651613); details: cell-based LRH-1 luciferase reporter, inverse agonism; at 3.6 µM; hits give high values;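 also: HEK293T cells co-transfected with LRH-1 and StAR promoter luciferase reporter; 0% = vehicle wells and 100% = parental cells lacking receptor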
[7] = target: Steroidogenic factor 1 (Homo sapiens) (UniProt Q13285); experiment: SF1 (NR5A1) inverse agonists, counter-screen for LRH-1 inverse agonist project, cell-based, luminescence, high throughput (AID 651614; in the data active = inhibition above about 44%;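 also: cells cotransfected with StAR promoter reporter and SF1 expression vector; 0% = vehicle on cells with receptor and 100% = vehicle on cells lacking receptor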); details: cell-based SF1 luciferase reporter, at 3.6 µM, hits give high values
[8] = VP16 transactivation reporter inhibitors, counter-screen for LRH-1 inverse agonist project, cell-based, luminescence, high throughput (AID 651615; in the data active = inhibition above about 33%); details: Gal4-VP16 luciferase reporter cells, at 3.6 µM, hits give high values

Measured: inhibition

Chain of Nuclear receptor subfamily 5 group A member 2 (Homo sapiens) (O00482 whole entry, looked up): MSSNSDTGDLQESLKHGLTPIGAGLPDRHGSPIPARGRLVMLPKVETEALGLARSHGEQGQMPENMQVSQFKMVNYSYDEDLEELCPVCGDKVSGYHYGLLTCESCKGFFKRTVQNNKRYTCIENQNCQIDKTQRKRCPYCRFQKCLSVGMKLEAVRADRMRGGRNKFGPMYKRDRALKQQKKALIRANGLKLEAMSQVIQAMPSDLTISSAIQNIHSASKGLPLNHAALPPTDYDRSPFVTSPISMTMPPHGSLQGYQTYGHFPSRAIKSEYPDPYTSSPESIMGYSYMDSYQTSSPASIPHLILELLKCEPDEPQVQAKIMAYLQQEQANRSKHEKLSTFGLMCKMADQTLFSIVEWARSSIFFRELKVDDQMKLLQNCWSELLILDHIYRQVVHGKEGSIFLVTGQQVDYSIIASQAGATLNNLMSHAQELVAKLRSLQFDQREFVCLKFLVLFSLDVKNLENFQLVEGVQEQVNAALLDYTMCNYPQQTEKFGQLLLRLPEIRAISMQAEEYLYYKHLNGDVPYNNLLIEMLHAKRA
Chain of Nuclear receptor coactivator 1 (Homo sapiens) (Q15788 whole entry, looked up, the tested form may be a part): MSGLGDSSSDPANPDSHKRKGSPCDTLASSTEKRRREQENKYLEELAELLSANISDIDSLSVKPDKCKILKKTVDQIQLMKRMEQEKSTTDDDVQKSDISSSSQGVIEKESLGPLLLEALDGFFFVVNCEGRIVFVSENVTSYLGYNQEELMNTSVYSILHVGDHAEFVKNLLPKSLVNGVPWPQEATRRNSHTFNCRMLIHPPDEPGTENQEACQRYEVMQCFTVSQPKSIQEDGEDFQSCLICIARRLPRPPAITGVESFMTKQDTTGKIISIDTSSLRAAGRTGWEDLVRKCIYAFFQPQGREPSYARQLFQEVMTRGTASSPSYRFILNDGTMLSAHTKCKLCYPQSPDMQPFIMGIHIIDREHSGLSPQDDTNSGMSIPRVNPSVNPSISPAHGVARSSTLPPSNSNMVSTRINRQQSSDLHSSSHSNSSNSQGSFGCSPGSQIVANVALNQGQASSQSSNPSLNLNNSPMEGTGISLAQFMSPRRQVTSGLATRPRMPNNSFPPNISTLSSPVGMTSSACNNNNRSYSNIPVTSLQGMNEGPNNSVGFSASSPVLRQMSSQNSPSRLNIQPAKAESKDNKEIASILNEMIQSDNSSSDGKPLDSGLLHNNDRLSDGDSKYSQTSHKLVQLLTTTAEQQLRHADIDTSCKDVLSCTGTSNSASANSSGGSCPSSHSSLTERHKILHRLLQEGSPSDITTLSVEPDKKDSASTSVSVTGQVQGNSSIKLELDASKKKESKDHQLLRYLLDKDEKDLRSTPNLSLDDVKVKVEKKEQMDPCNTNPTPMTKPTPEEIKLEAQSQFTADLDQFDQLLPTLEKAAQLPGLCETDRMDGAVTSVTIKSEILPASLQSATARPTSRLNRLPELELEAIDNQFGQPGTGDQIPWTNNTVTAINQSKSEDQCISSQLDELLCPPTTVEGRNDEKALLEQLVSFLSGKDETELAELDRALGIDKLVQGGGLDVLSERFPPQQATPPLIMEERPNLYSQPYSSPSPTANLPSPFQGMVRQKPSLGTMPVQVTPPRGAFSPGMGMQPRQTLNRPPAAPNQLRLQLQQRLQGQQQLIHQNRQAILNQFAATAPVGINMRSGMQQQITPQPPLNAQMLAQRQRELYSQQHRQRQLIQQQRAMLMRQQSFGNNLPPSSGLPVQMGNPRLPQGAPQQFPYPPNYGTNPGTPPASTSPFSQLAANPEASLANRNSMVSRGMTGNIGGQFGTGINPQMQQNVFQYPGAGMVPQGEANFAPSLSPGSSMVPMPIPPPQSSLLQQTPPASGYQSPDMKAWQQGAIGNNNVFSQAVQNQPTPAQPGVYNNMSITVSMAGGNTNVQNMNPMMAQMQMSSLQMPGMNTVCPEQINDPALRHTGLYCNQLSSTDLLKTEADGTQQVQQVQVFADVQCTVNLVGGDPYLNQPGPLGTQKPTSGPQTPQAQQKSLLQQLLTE
Chain of Steroidogenic factor 1 (Homo sapiens) (Q13285 whole entry, looked up, the tested form may be a part): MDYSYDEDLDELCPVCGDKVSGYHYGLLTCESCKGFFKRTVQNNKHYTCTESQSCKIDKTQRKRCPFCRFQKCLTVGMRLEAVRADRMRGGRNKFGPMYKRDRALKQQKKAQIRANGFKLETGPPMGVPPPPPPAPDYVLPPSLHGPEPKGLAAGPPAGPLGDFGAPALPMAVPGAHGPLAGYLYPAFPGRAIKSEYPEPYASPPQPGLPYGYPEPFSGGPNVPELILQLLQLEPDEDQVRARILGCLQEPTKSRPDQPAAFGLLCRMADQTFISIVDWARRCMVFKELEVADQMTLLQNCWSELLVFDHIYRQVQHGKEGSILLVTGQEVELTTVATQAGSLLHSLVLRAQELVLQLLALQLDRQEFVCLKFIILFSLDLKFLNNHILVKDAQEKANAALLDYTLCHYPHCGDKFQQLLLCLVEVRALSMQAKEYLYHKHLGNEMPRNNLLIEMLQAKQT
Chain of Nuclear receptor coactivator 3 (Homo sapiens) (Q9Y6Q9 whole entry, looked up, the tested form may be a part): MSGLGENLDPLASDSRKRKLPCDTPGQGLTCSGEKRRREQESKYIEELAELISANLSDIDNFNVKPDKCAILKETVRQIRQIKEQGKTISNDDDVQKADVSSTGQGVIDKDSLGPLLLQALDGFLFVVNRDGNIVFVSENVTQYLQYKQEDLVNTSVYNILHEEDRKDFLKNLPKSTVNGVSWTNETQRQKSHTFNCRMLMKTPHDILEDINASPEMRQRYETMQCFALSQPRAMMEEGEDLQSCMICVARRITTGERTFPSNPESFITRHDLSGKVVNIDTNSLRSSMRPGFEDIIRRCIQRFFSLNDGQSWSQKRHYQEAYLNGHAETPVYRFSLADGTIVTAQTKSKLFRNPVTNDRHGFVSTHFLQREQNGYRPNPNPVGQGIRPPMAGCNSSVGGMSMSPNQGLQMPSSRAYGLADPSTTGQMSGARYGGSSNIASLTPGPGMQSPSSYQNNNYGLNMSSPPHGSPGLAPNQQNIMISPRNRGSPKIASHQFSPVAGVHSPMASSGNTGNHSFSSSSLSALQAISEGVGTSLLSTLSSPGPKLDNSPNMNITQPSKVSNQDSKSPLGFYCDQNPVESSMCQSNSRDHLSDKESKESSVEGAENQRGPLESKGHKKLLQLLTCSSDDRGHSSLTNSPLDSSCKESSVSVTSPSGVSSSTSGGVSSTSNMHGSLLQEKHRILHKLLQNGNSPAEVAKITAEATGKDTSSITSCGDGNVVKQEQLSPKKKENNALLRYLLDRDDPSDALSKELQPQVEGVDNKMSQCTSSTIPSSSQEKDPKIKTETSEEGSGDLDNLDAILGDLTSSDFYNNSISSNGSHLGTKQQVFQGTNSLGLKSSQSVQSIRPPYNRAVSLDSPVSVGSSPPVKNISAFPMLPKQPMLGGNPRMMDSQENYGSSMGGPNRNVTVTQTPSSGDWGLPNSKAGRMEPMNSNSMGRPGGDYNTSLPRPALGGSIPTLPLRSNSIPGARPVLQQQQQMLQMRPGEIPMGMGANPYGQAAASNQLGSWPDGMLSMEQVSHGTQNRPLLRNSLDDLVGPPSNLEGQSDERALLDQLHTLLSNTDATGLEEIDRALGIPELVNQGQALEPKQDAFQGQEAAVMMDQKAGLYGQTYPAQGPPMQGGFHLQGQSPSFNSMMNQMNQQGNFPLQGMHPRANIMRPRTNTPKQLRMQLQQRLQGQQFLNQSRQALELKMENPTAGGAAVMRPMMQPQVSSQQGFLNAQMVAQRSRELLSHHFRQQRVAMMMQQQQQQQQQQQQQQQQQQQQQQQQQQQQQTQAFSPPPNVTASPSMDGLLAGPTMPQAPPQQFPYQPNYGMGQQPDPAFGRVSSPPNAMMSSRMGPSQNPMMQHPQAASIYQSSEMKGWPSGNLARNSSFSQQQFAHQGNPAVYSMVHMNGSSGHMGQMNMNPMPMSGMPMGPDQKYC

COc1ccccc1C(=O)Nc1nc2ccccc2s1
active: [1] 85.4% | [2] 79.6% | [3] 56.6% | [4] 71% | [5] 85.9% | [6] 86.4% | [7] 88% | [8] 75.6%

Nc1nc(N)nc(-c2cc(O)ccc2O)n1
active: [1] 78.4% | [2] 53.5% | [3] 74.7% | [4] 43.7% | [5] 41.7% | [6] 45.4% | [7] 65.9% | [8] 57.1%

Cn1c2c(c(=O)n(C)c1=O)C(C(F)(F)F)(C(F)(F)F)N=C(c1ccc(Cl)cc1)N2
active: [1] 77.8% | [2] 85.7% | [4] 83.9% | [5] 80.6% | [6] 104% | [7] 93.6% | [8] 86.7%
inactive: [3] 42.6%

NS(=O)(=O)c1ccc(NC(=O)/C=C/c2ccc3c(c2)OCO3)cc1
inactive: [1] 10.8% | [3] 17.1%
active: [2] 53.6% | [4] 52% | [5] 47% | [6] 61.7% | [7] 62.2% | [8] 66.2%

COc1cc(Cn2c3ccc(NC(=O)CCc4ccc(O)cc4)cc3c(=O)n2C)ccc1F
active: [2] 61.3% | [4] 56.6% | [5] 56% | [6] 70.8% | [7] 69.3% | [8] 71.1%
inactive: [1] 42.6% | [3] 31.5%

NC(=O)c1cccc(-c2cnc(N)c(C(=O)c3cccnc3)n2)c1
active: [1] 76.7% | [2] 49.5% | [3] 65.9% | [4] 48.5% | [5] 59.9% | [6] 72.6% | [7] 67.2% | [8] 72.7%
